Source: PubChem BioAssay (PCMD)
FXIIa mix inh – factor XIIa (human) inhibition, mixture screen; purified FXIIa, fluorogenic substrate, pooled mixtures; inhibition, % at 5 µM; hit rate 0.2% among 62,000; AID 684
FXIa mix inh – blocks human factor XIa in pooled compound mixtures. P03951. purified FXIa, fluorogenic substrate. inhibition, % at 5 µM. hit rate 0.19% among 62,000. AID 680;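 also: each value is inhibition by a whole ten-compound pool holding the compound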
Target sequence (P03951 19-387 limits assumed): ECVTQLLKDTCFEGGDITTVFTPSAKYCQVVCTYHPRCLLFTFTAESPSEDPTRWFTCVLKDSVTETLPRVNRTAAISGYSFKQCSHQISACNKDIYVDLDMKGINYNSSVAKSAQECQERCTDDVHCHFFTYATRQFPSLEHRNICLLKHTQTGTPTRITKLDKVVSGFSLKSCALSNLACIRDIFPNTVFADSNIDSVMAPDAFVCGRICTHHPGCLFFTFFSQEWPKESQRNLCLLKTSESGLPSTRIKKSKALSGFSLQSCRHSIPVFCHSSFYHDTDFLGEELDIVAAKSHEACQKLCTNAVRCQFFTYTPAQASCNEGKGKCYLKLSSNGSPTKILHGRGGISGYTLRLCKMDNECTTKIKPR
Target sequence (P03951 388-625 limits assumed): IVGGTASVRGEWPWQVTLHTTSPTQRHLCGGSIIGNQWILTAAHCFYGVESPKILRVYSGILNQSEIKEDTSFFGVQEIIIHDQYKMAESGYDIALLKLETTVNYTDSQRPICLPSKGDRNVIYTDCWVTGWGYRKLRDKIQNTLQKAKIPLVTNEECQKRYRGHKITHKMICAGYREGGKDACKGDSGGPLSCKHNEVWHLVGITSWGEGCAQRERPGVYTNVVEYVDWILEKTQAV
C1s block – blocks human complement C1s protease activity | mean inhibition % of two 10-compound mixtures (stronger effect = higher value), % at 5 µM (by protocol) | purified C1s, fluorogenic AMC substrate, pooled mixtures | hit rate 0.16% among 62,000;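 active = inhibition above 20% in each of the two 10-compound mixture wells holding the compound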
Cathepsin G inh – inhibitors of human cathepsin G; P08311; purified enzyme, AMC-tetrapeptide fluorescence, pooled mixtures; inhibition, % at 5 µM (by protocol); hit rate 0.2% among 62,000; AID 581;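 active = inhibition above 20% in each of the two mixture wells holding the compound; inactive = inhibition of 20% or less in either well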
Numbers stand for hits; i = inactive. Compounds with a hit are over-represented: about 0.61% of the library has one in this group of screens. Rule as the data show it, unless noted: active = inhibition above about 20% (passing the limit was not always enough); inactive = the rest.

SMILES	FXIIa mix inh	FXIa mix inh	C1s block	Cathepsin G inh
COc1cc(OC)cc(C(=O)Nc2ncc3c(n2)CC(C)CC3=O)c1 (stereo not drawn)	i	i	22.4	i
CCc1cc(C(=O)OC)c(N2C(=O)C3C4C=CC(C4)C3C2=O)s1 (stereo not drawn)	51.6	i	i	i
COc1ccc2c(c1)CCc1c(C(=O)NCc3ccco3)noc1-2	i	i	i	56
Cc1sc2nc(-c3ccco3)oc(=O)c2c1C	i	i	32	i
CCOC(=O)CSc1nc(-c2cccs2)nc2c1c(=O)n(C)c(=O)n2C	i	i	i	i
CCN(CC)S(=O)(=O)c1cc(C(=O)NC2CCCCC2)ccc1C	i	i	i	i
COc1cc(C)nc(N2CCCC(C(=O)Nc3cccc(Cl)c3C)C2)n1 (stereo not drawn)	i	21	i	i
Cc1cccc(N2CCN(C(=O)CCn3c(=S)[nH]c4cc5c(cc4c3=O)OCO5)CC2C)c1 (stereo not drawn)	45	i	i	i
COc1nc2c(s1)C(=O)NCCC2	20	i	i	i
Cc1ccc(OCC(=O)Nc2ccc(N3CCOCC3)cc2)cc1	i	i	60	i
CC(=O)Nc1cccc(-c2nc3ccccc3c(=O)o2)c1	i	i	i	65
COc1ccc2[nH]c(=O)c(CN(Cc3nnnn3Cc3ccccc3)CC3CCCO3)cc2c1 (stereo not drawn)	i	i	i	i
O=C(Cn1nnc(-c2ccccc2NC(=O)C2CC2)n1)NC1CCCCC1	i	i	i	i
CCCOc1ccc(N2CC(C(=O)NC(C)C)CC2=O)cc1 (stereo not drawn)	i	i	i	i
O=C(CNC(=O)c1cccs1)NCCN1CCN(c2ccccc2F)CC1	i	21	i	i
Cc1ccc(SCc2[nH]nc3c2C(c2ccc(C)o2)C(C#N)=C(N)O3)cc1 (stereo not drawn)	i	86	i	i
O=C(CSc1nc2ccccc2o1)Nc1ccc(N2CCOCC2)c(Cl)c1	i	i	i	i
O=c1oc(-c2cccc(S(=O)(=O)N3CCOCC3)c2)nc2ccccc12	i	i	i	49
CCOc1cc(C)nc(N2CCCC(C(=O)NCc3ccccc3F)C2)n1 (stereo not drawn)	i	i	i	i
Cn1nccc1C(=O)Nn1cnnc1	i	i	i	i
Cc1noc(C)c1COC(=O)c1ccccc1NC(=O)Cc1ccccc1	i	i	35	i
CC(NC(=O)CSc1ncccn1)c1ccccc1 (stereo not drawn)	i	i	i	i
O=c1cc(N2CCC(Cc3ccccc3)CC2)[nH]c(=O)n1C1CCCCC1	i	i	i	i
CCC(=O)Nc1ccc(C(=O)Nc2ccc3c(c2)OCO3)cc1	i	i	21	i
O=C1CN(CC(=O)N2CCOCC2)c2ccccc2O1	21.9	i	i	i
SMILES	FXIIa mix inh	FXIa mix inh	C1s block	Cathepsin G inh
COc1ccc(C(=O)NCCCn2ccnc2)cc1	i	i	i	i
Cc1cc(=O)[nH]c(SCC(=O)c2ccc(C(C)C)cc2)n1	i	i	57	i
CCOC(=O)N1CCN(C(=O)c2ccc3c(=O)n(Cc4ccc(OC)cc4)c(=S)[nH]c3c2)CC1	i	i	i	i
O=C(C1CCC(CNS(=O)(=O)c2cccc3cccnc23)CC1)N1CCCC1 (stereo not drawn)	22	i	i	i
Cc1cc(=O)oc(C)c1C(=O)NCCCN1CCN(c2ccccc2F)CC1	i	37	i	i
C=CCn1cc(C(=O)NCCCOCC)c(=O)c2cc(S(=O)(=O)N(CC)CC)ccc21	i	i	i	i
CC(=O)c1ccc(OCCCC(=O)OCC(=O)N2CCN(c3ccccc3)CC2)cc1	i	i	i	i
O=C(Oc1ccc2ccccc2c1)c1ccco1	i	i	i	i
CCCN1C(=O)C(O)(C2CC(=O)CC(C)(C)O2)c2ccccc21 (stereo not drawn)	22	i	i	i
COC(=O)c1c(NC(=O)CN2CCCC(C)C2)c2c(C)cccc2n1C (stereo not drawn)	i	i	i	i
CC(=O)Nc1nc(CC(=O)c2ccccc2)cs1	i	36	i	i
CCN(CC)c1ccc(C(=O)OCC(=O)N2CCN(c3ccccc3)CC2)cc1	i	i	i	i
Cc1nnc2sc(-c3cc4ccccc4o3)nn12	i	i	i	i
Cc1nn(Cc2ccc(Cl)c(Cl)c2)c(C)c1NC(=O)c1cc(-c2ccc3c(c2)OCO3)on1	i	i	i	40
CN(C)c1nc(NS(=O)(=O)c2ccc(Cl)cc2)nc(N(C)C)n1	i	i	i	i
CCCNC(=O)N1CCN(S(=O)(=O)c2ccc(C)c(C)c2)CC1	i	i	i	i
Cc1ccc(-c2nc(CS(=O)CC(=O)NC3CCC(C)CC3)c(C)o2)cc1 (stereo not drawn)	i	i	i	i
CCOC(=O)c1ccc(NC(=O)C(CC)(CC)C(=O)OCC)cc1	50	i	i	i
O=C1CN(CC(=O)N2CCCCC2)c2ccccc2O1	i	i	i	i
